This is a sample that favours compounds with a hit; in the whole collection about 6.9% have one here.
KB-3-1 cytotox: kills parental KB-3-1 adenocarcinoma cells; AID 1347075; Potency, µM (doses to about 46.1 µM), hits mostly cytotoxic; actives 1.4% (n = 400,000); KB-3-1 viability, CellTiter-Glo ATP luminescence, 72 h; further: potency means the concentration at half of the fitted maximal effect; on the % scale 0 is the no-effect control and ±100 the full control effect; nearly all actives have a fitted effect of over 60% in size
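Using CellTiter-Glo luminescence, growth of non-resistant KB-3-1 adenocarcinoma cells is assessed 72 h after pin-tool compound addition at 37 °C. Normalized responses across the concentration series yield fitted curves.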
KB-V1 MDR tox: KB-V1 MDR subline cytotoxicity; KB-V1 MDR cells viability, CellTiter-Glo, 72 h; Potency, µM (highest dose often 46.1 µM), most hits filed as cytotoxic; actives 3.4% (n = 400,000); AID 1347076; further: potency means the concentration at half of the fitted maximal effect; on the % scale 0 is the no-effect control and ±100 the full control effect; nearly all actives have a fitted effect of over 60% in size
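KB-V1 MDR subline cells in DMEM (phenol-red free, 10% FBS) exposed to compounds in qHTS concentration series for 72 h at 37 degrees C. Viability read by CellTiter-Glo luminescence; concentration-effect curves fitted after normalization and correction.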
S-ASM inh: human S-ASM enzyme inhibition; P17405; placental ASM, HMU-PC fluorogenic substrate, 60 min; Potency, µM (highest dose often 57.5 µM), for inactives: at the highest dose activity change, negative = inhibition, hits mostly inhibitors; actives 0.006% (n = 340,000); further: potency means the concentration at half of the fitted maximal effect
Target sequence (P17405 47-631 limits assumed): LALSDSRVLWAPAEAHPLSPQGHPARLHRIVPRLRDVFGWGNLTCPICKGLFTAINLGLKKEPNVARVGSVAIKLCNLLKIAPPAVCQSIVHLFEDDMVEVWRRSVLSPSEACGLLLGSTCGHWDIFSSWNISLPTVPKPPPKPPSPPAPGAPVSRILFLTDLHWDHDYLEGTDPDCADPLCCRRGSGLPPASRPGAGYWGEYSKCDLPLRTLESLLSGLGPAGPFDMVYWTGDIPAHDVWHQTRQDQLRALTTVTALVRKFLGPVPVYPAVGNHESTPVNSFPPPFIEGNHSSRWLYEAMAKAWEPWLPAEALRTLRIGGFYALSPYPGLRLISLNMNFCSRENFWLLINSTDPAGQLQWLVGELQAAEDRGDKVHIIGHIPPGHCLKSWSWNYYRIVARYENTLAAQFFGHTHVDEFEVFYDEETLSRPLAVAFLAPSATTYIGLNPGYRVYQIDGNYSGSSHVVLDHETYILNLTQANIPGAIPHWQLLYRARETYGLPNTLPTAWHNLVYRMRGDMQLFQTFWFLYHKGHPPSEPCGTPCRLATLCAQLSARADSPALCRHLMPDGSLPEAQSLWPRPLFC
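qHTS format. ASM enzyme prepared from human placenta hydrolyses the fluorogenic substrate HMU-PC0 (9 uM final) over 60 min at 37 °C after a 10 min compound preincubation.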
SW480 rerep: induces DNA re-replication in SW480 colon adenocarcinoma cells; SW480 DNA re-replication, Hoechst DNA content imaging, 48 h; Potency, µM (series often up to 46.1 µM), for the others: at the highest dose re-replication activation, hits mostly activators; actives 1.8% (n = 340,000); AID 624297; further: potency means the concentration at half of the fitted maximal effect; % of control where 0% means no effect; nearly all actives have a fitted effect of over 55% in size
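Compounds, transferred as 23 nL by pin tool, were incubated with cells for 48 hr; DNA content per nucleus was then quantified by Hoechst staining and fluorescence plate imaging.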
Giardia killer: kills Giardia lamblia | Giardia lamblia trophozoite viability | activity change, % at 7.66 µM, hits read low | actives 0.15% (n = 340,000); in the data active means activity change below about -80%; inconclusive means between about -30% and that limit;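 further: parasites exposed to compound for two days anaerobically before the ATP read; on the % scale 0 is the no-effect control and ±100 the full control effect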
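Trophozoite viability was measured as ATP-dependent luminescence, read 15-30 min after reagent addition. Before that, parasites at 100 cells/well were exposed to compounds for 48 h, anaerobically, at 37 deg C.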
MCF10A rereplic: DNA re-replication induction in MCF 10a cells. MCF 10A DNA re-replication, Hoechst nuclear intensity, 48 h. Potency, µM (doses to about 46.1 µM), without a hit: at the highest dose activity, positive = re-replication, most hits filed as activators. AID 624296. actives 2.9% (n = 350,000); further: potency means the concentration at half of the fitted maximal effect; % of control where 0% means no effect; nearly all actives have a fitted effect of over 50% in size
An asterisk follows results filed as active; ! = a repeat was not active. Unless noted, the call rests on the fitted dose curve; in most records, active means well fitted curve in the direction sought with a large enough effect; inconclusive means small, poorly fitted or top-dose-only effect, or another doubt; inactive means no such curve, though single readings can be large; an effect the other way counts as inactive or inconclusive.

What do the screens show for `COc1ccc(OC)c(NC(=O)c2cc(S(=O)(=O)NCCc3ccc(Cl)cc3)ccc2F)c1`?
KB-3-1 cytotox: inactive; KB-V1 MDR tox: inactive

How did CCc1nnc(NC(=O)CCC(=O)NCc2ccc(OC)cc2)s1 do in these assays?
KB-3-1 cytotox: inactive; KB-V1 MDR tox: inactive; S-ASM inh: -0.7%; SW480 rerep: -22.3%; Giardia killer: 3.8; MCF10A rereplic: 2.1%

How did CCc1nn(CC(=O)NCCCOC)c(=O)c2cc3ccccc3n12 do in these assays?
KB-3-1 cytotox: inactive; KB-V1 MDR tox: inactive

What do the screens show for `NC1=C(Cl)C(=O)c2ccccc2C1=O`?
KB-3-1 cytotox: inconclusive; KB-V1 MDR tox: inactive; S-ASM inh: -2.1%; SW480 rerep: 16.4µM*; Giardia killer: -25.5; MCF10A rereplic: inconclusive

What do the screens show for `CCOC(=O)c1cc(-c2ccc(C)cc2)n(CCC(=O)NCc2ccccc2)c1C`?
KB-3-1 cytotox: inactive; KB-V1 MDR tox: inactive

How did C=CCn1c(SCC(=O)Nc2ccc3c(c2)OCO3)nnc1-c1ccccc1OC do in these assays?
KB-3-1 cytotox: inactive; KB-V1 MDR tox: inactive; S-ASM inh: 2.6%; SW480 rerep: -1.0%; Giardia killer: 6.0; MCF10A rereplic: -0.9%

How did COc1cccc2[nH]c3c(N4CCCC(C)C4)ncnc3c12 (configuration not stated) do in these assays?
KB-3-1 cytotox: inactive; KB-V1 MDR tox: 6.51µM*; S-ASM inh: -1.0%; SW480 rerep: -6.2%; Giardia killer: 8.5; MCF10A rereplic: 4.3%

Results for CC(=O)N1CCc2c(sc(NC(=O)Cc3ccc(F)cc3)c2C#N)C1 ?
KB-3-1 cytotox: inactive; KB-V1 MDR tox: inactive; S-ASM inh: 1.7%; SW480 rerep: -10.8%; Giardia killer: 11.9; MCF10A rereplic: 13.4%

How did CCOC1=C2[C@@H](CN(S(=O)(=O)c3ccc(C)cc3)[C@H]2c2cccc3ccccc23)[C@H]2C(=O)N(CC)C(=O)[C@H]2C1 do in these assays?
KB-3-1 cytotox: inactive; KB-V1 MDR tox: inactive

What do the screens show for `Cc1cc(C)nc(/N=C(\N)Nc2cccc(OCc3ccccc3)c2)n1`?
KB-3-1 cytotox: inconclusive; KB-V1 MDR tox: 5.8µM*; S-ASM inh: -3.0%; SW480 rerep: inconclusive; Giardia killer: 31.7; MCF10A rereplic: 13µM*

How did Cc1ccc(C)c(NC(=O)CN(C)C(=O)c2ccc(-c3cccc(C(F)(F)F)c3)o2)c1 do in these assays?
KB-3-1 cytotox: inactive; KB-V1 MDR tox: 18.4µM*; S-ASM inh: -1.2%; SW480 rerep: -3.3%; Giardia killer: -7.6; MCF10A rereplic: 19.7%

Results for CCOC(=O)N1CCN(c2c(-c3ccccc3)c3cc(Cl)ccc3[nH]c2=O)CC1 ?
KB-3-1 cytotox: inconclusive; KB-V1 MDR tox: 9.2µM*; S-ASM inh: -1.5%; SW480 rerep: -3.7%; Giardia killer: 4.3; MCF10A rereplic: -3.1%

Results for CCCCCCCCN1C(=O)C(O)=C(C(C)=O)C1c1ccccn1 (configuration not stated) ?
KB-3-1 cytotox: inactive; KB-V1 MDR tox: 16.4µM*; S-ASM inh: 4.2%; SW480 rerep: -1.6%; Giardia killer: -14.5; MCF10A rereplic: -0.5%

How did C[C@]12CC[C@@H]3c4ccc(O)cc4CC[C@H]3[C@@H]1C[C@@H](O)[C@@H]2O do in these assays?
KB-3-1 cytotox: inactive; KB-V1 MDR tox: inconclusive; S-ASM inh: 0.7%; SW480 rerep: 11.6%; Giardia killer: 5.8; MCF10A rereplic: inconclusive

How did Cc1ccc(C(=O)Nc2c(-c3cccs3)nc3cc(C)ccn23)cc1 do in these assays?
KB-3-1 cytotox: inactive; KB-V1 MDR tox: inactive; S-ASM inh: -10.5%; SW480 rerep: -3.8%; Giardia killer: 4.1; MCF10A rereplic: 0.1%

What do the screens show for `Cc1nnc(SCc2cc(=O)[nH]c(/N=C(\N)Nc3ccccc3Sc3ccccc3)n2)s1`?
KB-3-1 cytotox: inactive; KB-V1 MDR tox: inactive; S-ASM inh: 0.1%; SW480 rerep: -7.3%; Giardia killer: -8.1; MCF10A rereplic: 3.6%

What do the screens show for `CCOc1ccc(NC(=O)c2c(OC)cccc2OC)cc1`?
KB-3-1 cytotox: inactive; KB-V1 MDR tox: inactive; S-ASM inh: 2.7%; SW480 rerep: -4.7%; Giardia killer: 15.9; MCF10A rereplic: 0.651µM*

Results for O=C(/C=C/c1ccccc1)c1ccc(NC2=NCCCS2)cc1 ?
KB-3-1 cytotox: inconclusive; KB-V1 MDR tox: 20.6µM*; S-ASM inh: 1.3%; SW480 rerep: inconclusive; Giardia killer: -5.8; MCF10A rereplic: 18.4µM*

What do the screens show for `COc1ccc(OC)c(Nc2nc(N)nc(CCl)n2)c1`?
KB-3-1 cytotox: inactive; KB-V1 MDR tox: inconclusive; S-ASM inh: -2.2%; SW480 rerep: 2.59µM*; Giardia killer: 5.5; MCF10A rereplic: 29.1µM*

What do the screens show for `Clc1cccc(-c2ccc(/C=N/n3cnnc3)o2)c1Cl`?
KB-3-1 cytotox: 6.51µM*; KB-V1 MDR tox: 1.64µM*; S-ASM inh: -5.0%; SW480 rerep: -2.8%; Giardia killer: 2.9; MCF10A rereplic: 0.7%

Results for COc1ccccc1CNc1nc2cc(-c3sccc3C)sc2c(=O)n1C ?
KB-3-1 cytotox: inactive; KB-V1 MDR tox: inactive

How did COc1ccc(CNC(=O)Cc2csc3nc(-c4ccc(C)cc4)cn23)cc1 do in these assays?
KB-3-1 cytotox: inactive; KB-V1 MDR tox: inactive

How did CCCc1cc(N2CCN(C(=O)c3ccco3)CC2)n2c(nc3ccccc32)c1C#N do in these assays?
KB-3-1 cytotox: inactive; KB-V1 MDR tox: inactive; S-ASM inh: inactive; SW480 rerep: inconclusive; Giardia killer: -3.4; MCF10A rereplic: 20.6µM*

How did O=C1NC(=Nc2ccc(Cl)cc2)SC1Cc1cc(Cl)ccc1Cl (configuration not stated) do in these assays?
KB-3-1 cytotox: inactive; KB-V1 MDR tox: 14.6µM*; S-ASM inh: 3.5%; SW480 rerep: 2.2%; Giardia killer: 1.0; MCF10A rereplic: inconclusive

How did Cc1ccc(OCCOCCn2cnc3ccccc3c2=O)c([N+](=O)[O-])c1 do in these assays?
KB-3-1 cytotox: inactive; KB-V1 MDR tox: inconclusive; S-ASM inh: -0.8%; SW480 rerep: -4.1%; Giardia killer: 3.9; MCF10A rereplic: -11.7%

What do the screens show for `CCCN1CCc2c(sc(NC(=O)CCS(=O)(=O)c3ccccc3)c2C(N)=O)C1`?
S-ASM inh: 136.1%; SW480 rerep: 18.4µM*; Giardia killer: -5.3; MCF10A rereplic: 20.6µM*

How did O=C(NC(Cc1c[nH]c2ccccc12)C(=O)Nc1ccc(OC(F)(F)F)cc1)c1cccs1 (configuration not stated) do in these assays?
KB-3-1 cytotox: 11.6µM*; KB-V1 MDR tox: inconclusive; S-ASM inh: -19.5%; SW480 rerep: inconclusive; Giardia killer: 9.1; MCF10A rereplic: inconclusive

How did COC(=O)[C@]12CCCCC=C1N(Cc1ccc(Cl)cc1Cl)C(=O)[C@H](CC(=O)NCc1cccc(C(F)(F)F)c1)C2 do in these assays?
KB-3-1 cytotox: inactive; KB-V1 MDR tox: inactive

High-throughput results: PubChem BioAssay, National Center for Advancing Translational Sciences (NCATS)
